# Measured values reported in paper PMC4336329 (PLoS ONE, 2015).
# Screen size: about 310,000 compounds; about 14,000 (4.5%) showed an effect of 50% or more. The effect is printed as a negative number. The full list was thinned out, with strong results kept by preference.
# Molecular target: human ether-à-go-go-related gene (hERG) potassium channel (human, UniProt Q12809)
# Test: primary screen, population patch clamp on CHO cells stably expressing hERG; higher = less effect of the substance
# 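Further: peak tail current of the secondary pulse compared with the same well before compound.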
# Sequence of human ether-à-go-go-related gene (hERG) potassium channel (Q12809 whole entry, looked up): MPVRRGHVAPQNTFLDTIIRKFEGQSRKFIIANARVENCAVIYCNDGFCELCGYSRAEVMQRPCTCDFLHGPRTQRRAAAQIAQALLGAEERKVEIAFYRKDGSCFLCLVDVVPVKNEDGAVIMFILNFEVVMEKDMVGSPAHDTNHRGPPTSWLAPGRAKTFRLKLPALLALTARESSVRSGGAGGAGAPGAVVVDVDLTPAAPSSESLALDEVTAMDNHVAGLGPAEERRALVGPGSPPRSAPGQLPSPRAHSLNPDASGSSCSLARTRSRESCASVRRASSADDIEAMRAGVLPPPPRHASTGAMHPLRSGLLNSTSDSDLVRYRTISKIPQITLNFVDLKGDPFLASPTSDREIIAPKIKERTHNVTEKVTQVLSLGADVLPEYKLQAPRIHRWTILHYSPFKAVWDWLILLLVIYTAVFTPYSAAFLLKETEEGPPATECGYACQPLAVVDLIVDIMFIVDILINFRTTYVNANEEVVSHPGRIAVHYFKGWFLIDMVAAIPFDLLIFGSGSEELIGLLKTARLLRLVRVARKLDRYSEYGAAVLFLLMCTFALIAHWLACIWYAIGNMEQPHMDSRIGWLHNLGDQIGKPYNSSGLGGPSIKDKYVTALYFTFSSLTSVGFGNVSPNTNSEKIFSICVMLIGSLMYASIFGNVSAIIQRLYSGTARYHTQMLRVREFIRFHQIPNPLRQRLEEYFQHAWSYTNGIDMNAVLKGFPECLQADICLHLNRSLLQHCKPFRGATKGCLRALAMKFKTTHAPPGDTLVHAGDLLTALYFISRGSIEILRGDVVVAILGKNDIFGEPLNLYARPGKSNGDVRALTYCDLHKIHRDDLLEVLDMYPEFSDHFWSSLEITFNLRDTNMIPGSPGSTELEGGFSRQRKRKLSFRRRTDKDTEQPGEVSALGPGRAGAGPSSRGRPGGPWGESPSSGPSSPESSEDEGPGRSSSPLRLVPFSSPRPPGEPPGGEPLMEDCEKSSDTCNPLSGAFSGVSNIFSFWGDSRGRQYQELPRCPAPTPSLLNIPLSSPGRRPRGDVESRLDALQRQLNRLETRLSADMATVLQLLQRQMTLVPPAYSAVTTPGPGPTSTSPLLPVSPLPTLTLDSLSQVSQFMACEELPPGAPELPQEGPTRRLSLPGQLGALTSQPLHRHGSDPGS
row,Compound,"hERG current change (%, negative = inhibition) at 10uM [%]"
1,CCCCSc1nnc(CCC)n1N,-2.49
2,Oc1ccc(-c2sc(Nc3ccccc3)n[n+]2-c2ccc(F)cc2)cc1.[Cl-],-1.63
3,CCCCN(C)CCNC(=O)c1cc2cc3ccc(OC)cc3nc2o1,-43
4,CCCCCCN1C=CC(=C2C(=O)c3ccccc3C2=O)C=C1,10.5
5,Cc1ccc(S(=O)(=O)N2CCC(C(=O)OC(C)C(=O)NC3CCCCC3C)CC2)cc1C (stereo not shown),-25.4
6,COc1ccc(NC(C)=O)cc1C#N,19.3
7,NS(=O)(=O)c1ccc(NN=C2CCN(Cc3ccccc3)CC2)c([N+](=O)[O-])c1,-17.6
8,CCOC(=O)C1CCN(S(=O)(=O)c2cccc(-c3csc(C)n3)c2)CC1,-53.5
9,CC(C)CN(C(=O)COC(=O)c1cnccn1)c1c(N)n(Cc2ccccc2)c(=O)[nH]c1=O,16.4
10,Cc1cccc(C(=O)Nc2ccccc2NC(=O)c2cccc(C)c2)c1,8.24
11,CCCCNC(=S)N(C)/N=C/c1ccc2c(c1)OCO2,-50.1
12,O=C(/C(Cl)=C/Nc1ccc(Br)cn1)C(F)(F)F,12.7
13,O=C(O)CCCn1cc(NC(=O)COc2ccc(F)cc2)cn1,16.5
14,CC1CCCN(C(=O)CCS(=O)(=O)c2ccc3c(c2)n(C)c(=O)c(=O)n3C)C1 (stereo not shown),1.25
15,O=C(Nc1ccc([N+](=O)[O-])cc1Cl)c1cc(Cl)ccc1O,7.32
16,COCCCNCC#CCOc1ccc(OC)cc1.O=C(O)C(=O)O,0.922
17,CCCC(c1nnnn1Cc1ccco1)N1CCN(C2CCCC2)CC1 (stereo not shown),-31
18,CCOC(=O)C(NC(C)=O)C(=O)Nc1ccc(C)cc1C (stereo not shown),15.7
19,CC(C)N1C(=O)N(c2cccc(Cl)c2)C(C)(O)CC1(C)C (stereo not shown),17.5
20,COc1cc(C(=O)NCCc2cn3ccc(C)cc3n2)cc(OC)c1OC,-27
21,O=C(COC(=O)/C=C/c1cccs1)Nc1nc(-c2ccccc2)cs1,12.1
22,Cl.O=C(c1ccco1)N1CCN(Cc2nnnn2CC2CCCO2)CC1 (stereo not shown),-3.16

row,Compound,"hERG current change (%, negative = inhibition) at 10uM [%]"
1,Cc1cccn2c(=O)c3cc(C(=O)NC4CCCCC4)c(=N)n(Cc4ccc(F)cc4)c3nc12,-77.1
2,COc1cccc(CN2CCN(Cc3ccc4cccc(F)c4n3)CC2CCO)c1 (stereo not shown),-39.9
3,N#C/C(=C\c1ccc(-c2ccccc2[N+](=O)[O-])o1)C(N)=O,24.6
4,N/C(=N\OC(=O)C12CC3CC(CC(C3)C1)C2)c1ccccc1,-11.1
5,CCOC(=O)C1=C(COc2ccccc2)NC(=O)NC1c1ccc2ccccc2c1 (stereo not shown),-12.3
6,COc1ccc(-c2noc(N3CCC(C(=O)Nc4ccccc4Cl)CC3)n2)cc1,10.8
7,COc1ccccc1NC(=O)C[n+]1ccccc1C.[Cl-],15.3
8,Cc1ccc(OCC(O)Cn2c(N3CCCCC3)nc3c2c(=O)[nH]c(=O)n3C)cc1 (stereo not shown),9.46
9,COc1cc(CNC(=O)CCn2nc(C)c3c(C)n(-c4ccccc4)nc3c2=O)cc(OC)c1OC,12
10,CCOc1ccc(NC(=O)CN2C(=O)NC(C)(c3ccc(OC(F)F)cc3)C2=O)cc1 (stereo not shown),-16.1
11,O=C(Nc1ccc(-n2cnnn2)cc1)C1CCCN1C(=O)Nc1ccc(Br)cc1 (stereo not shown),-79.9
12,C=CCn1c(SCc2ccc(C(=O)NCCO)cc2)nc2sc(C)c(C)c2c1=O,-61.6
13,COc1ccc(C(=O)NC2CC2)cc1OC1CCN(Cc2cc(C)cc(C)c2)CC1,-70.2
14,CC1CCCN(C(=O)C2CCCN(S(=O)(=O)c3cccc4nsnc34)C2)C1 (stereo not shown),2.02
15,COC(=O)c1ccc(C(=O)OC)c(NC(=S)N2CCN(c3ccccc3)CC2)c1,-19.1
16,O=C(O)c1ccc(N2C(=O)c3cccnc3C2=O)cc1,16.9
17,COCCCn1c(=NC(=O)c2ccccc2)c(C#N)cc2c(=O)n3cccc(C)c3nc21,-71.5
18,O=C(Cn1ccc(C(F)(F)F)n1)Nc1cccc(S(=O)(=O)N2CCCCC2)c1,-60.5
19,Cc1c(NC(=O)C(C)OC(=O)c2cccs2)c(=O)n(-c2ccccc2)n1C (stereo not shown),3.46
20,O=C(NCCc1cn2ccccc2n1)c1cc(COc2ccc3ncccc3c2)on1,-65.7
21,Cc1ccc(OCCCCn2ccnc2C)c(C)c1.O=C(O)C(=O)O,-64.1
22,Cc1ccc(S(=O)(=O)N/N=c2\oc3ccccc3cc2C(=O)Nc2cccc(C)c2)cc1,-68.1

row,Compound,"hERG current change (%, negative = inhibition) at 10uM [%]"
1,COc1cc(C(=O)OCC(=O)N2CCC(Cc3ccccc3)CC2)cc(OC)c1OC,-16.9
2,CSc1nc(C)cc(-n2ccc(=O)[nH]c2=O)n1,-3.54
3,O=C(Nc1ccc(Cl)cc1)N1CCN(c2ccc3nnc(-c4ccc(F)cc4)n3n2)CC1,-28.3
4,O=C(O)C1CC=C(Cl)CC1C(=O)NCc1ccccc1 (stereo not shown),6.61
5,CC(=O)N1CCN(C(=O)CSc2nc3c(cnn3-c3ccccc3)c(=O)[nH]2)CC1,-9.1
6,CC(=O)Nc1nc(S(=O)(=O)c2ccc(C)cc2)c(Cl)s1,-8.1
7,COc1cccc(OCCOc2ccc(/C=C3\C(=N)N4N=C(S(C)(=O)=O)SC4=NC3=O)cc2OC)c1,23.4
8,CCCNC(=O)Cn1sc2nc(C)cc(C)c2c1=O,-6.1
9,CCn1c(SCC(=O)N2CCCCC2)nc(O)cc1=O,-7.46
10,CCC(C(=O)Nc1ccc([N+](=O)[O-])cn1)c1ccccc1 (stereo not shown),-67.4
11,Cc1ccc(CSCc2ccc(C(=O)NC3CCCC3)o2)cc1,-18.2
12,N#CC(C#N)=Cc1c[nH]c(=O)c(C#N)c1Nc1ccccc1,16.1
13,Cc1ccc(Cn2nnnc2CN2CCC(c3nc4ccc(Cl)cc4[nH]3)CC2)cc1,5.01
14,COc1cccc(-c2nnn(CC(=O)O)n2)c1,9.1
15,COc1ccc(Cc2nc3ccccc3n2CC(=O)N/N=C/c2ccc(O)cc2)cc1OC,0.975
16,Cc1ccc(OC(=S)Nc2ccc(F)cc2)cc1,7.01
17,C/C=C/n1ccnc1CC(O)(c1ccccc1)c1ccc(C)cc1 (stereo not shown),-22.5
18,NNC(=O)CCN1CCN(Cc2ccccc2)CC1,17
19,Cc1ccc(SCC(=O)NCCCN2CCOCC2)cc1,15
20,O=C(O)CCCC(=O)N1CCN(c2nc(-c3ccccc3)c3ccccc3n2)CC1,1.86
21,CO/N=C/c1ccc(N2CCOCC2)c([N+](=O)[O-])c1,0.313
22,COc1ccccc1-n1cnc2cc(C(=O)NCC3CCCO3)ccc21 (stereo not shown),-13.7

row,Compound,"hERG current change (%, negative = inhibition) at 10uM [%]"
1,O=C(CN1CCN(c2ccccn2)CC1)Nc1cc(C(F)(F)F)ccc1Cl,-3.6
2,COc1ccc(-c2cc(C(=O)Nc3ccccc3F)on2)cc1,23.3
3,Cc1cc(C(=O)N2CCN(c3cc(Cl)ccc3C)CC2)on1,-58.7
4,CN1CCN(C(=O)C2=C[C@@H](c3coc4ccccc4c3=O)C[C@@H](OCc3ccc(CO)cc3)O2)CC1,-22.5
5,Cc1cc(NC(=O)CSc2nc3ccccc3n2CC(C)C)no1,19.2
6,CC(=O)NC(CC(=O)Nc1nc(-c2ccccc2)c(C(C)=O)s1)c1ccccc1 (stereo not shown),-44.4
7,CN1CCN(c2ccc(Cl)cc2NC(=O)c2cccc(S(=O)(=O)N(C)C)c2)CC1,-36.9
8,CNC(=O)COC(=O)c1ccc(NC(=O)CC#N)cc1,11.9
9,O=C(COc1ccc(Cl)cc1)Nc1ccc(C(=O)NCc2cccnc2)cc1,-36.8
10,O=C(CSc1nc2ccccc2c(=O)n1CCCN1CCOCC1)Nc1ccc2c(c1)OCO2,-43.6
11,O=C(c1ccc(-c2nc3ccccc3s2)o1)N1CCN(c2ccccc2O)CC1,11.6
12,CCCNC(=O)c1ccc(N2CC3CC(C2)c2cccc(=O)n2C3)c(NC(=O)Nc2ccc(CC)cc2)c1 (stereo not shown),-78.7
13,O=C(C1CCN(c2ncnc3c2sc2cccc(F)c23)CC1)N1CCCC1,-19.7
14,Cl.O=C(CN1CCCCC1)c1ccc(F)cc1,1.94
15,CCOc1ccc(OCCC(=O)OCC(=O)N2CCN(c3ccc(OC)cc3)CC2)cc1,6.92
16,Cc1ccc(-c2csc(NC(=O)C[n+]3cc(-c4ccccc4)n4c3CCC4)n2)cc1.[Cl-],-57
17,NNC(=O)CSc1nnc(-c2ccccc2)n1-c1ccccc1,8.61
18,Cc1cc(=O)oc2c1ccc1ccccc12,18.7
19,CN(C)CCN(Cc1ccccc1)S(=O)(=O)c1ccc(-c2ccc(=O)[nH]n2)s1,-67.4
